Here are results for 40 compounds from PubChem BioAssay (Tox21).

“And” between values parts separate entries of the source, which are not always exact repeats. Equal entries are not always repeated. Records with an inconclusive call do not appear. Entries that show only a call come without a potency. More than one record can exist for a structure, and the calls need not agree. The source made the active and inactive calls. The call rests on the fitted dose curve.
Potency means the concentration at half of the fitted maximal effect.

This assay in a line: Nuclear factor erythroid 2-related factor 2/antioxidant responsive element (Nrf2/ARE) small molecule agonists: luciferase reporter gene qHTS assay in human keratinocytes (AID 1919969). Further: nearly all actives have a fitted effect of over 35% in size. Particulars: KeratinoSens HaCaT ARE-luciferase, luminescence, 24 h; series mostly up to 92.4 µM. A general note: Reporter assays use an easily measured gene product as a stand-in for the process of interest.
Take `CCCCCCCCCCCC[N+](C)(C)C`: the Potency result is “inactive”. Turning to `O=C1CCCCCCCCCCC1`, the Potency entry was “inactive”. The same measure for `CC(=O)[C@H]1CC[C@H]2[C@@H]3CC=C4C[C@@H](O)CC[C@]4(C)[C@H]3CC[C@]12C`: “inactive”. The same measure for `O=C1O[C@H](CO)[C@@H](O)[C@H](O)[C@H]1O`: “inactive”; for `Brc1nc2ccccc2s1`: “inactive”; for `Oc1ccc2ccccc2c1N=Nc1ccccc1`: 30.6 µM (active) and 21.7 µM (active). The same measure for `Nc1cc([N+](=O)[O-])ccc1C(=O)O`: “inactive”. `CCCCCCCCCCCCCC[N+](C)(C)Cc1ccccc1`: the Potency entry was “inactive”. In the case of `CCCCCCCCOc1ccc(C(=O)c2ccccc2)c(O)c1` it was “inactive”.

With `Clc1ccc(Cl)c(Cl)c1Cl`, the Potency entry was “inactive”. `COc1ccc(C(Cl)=C(c2ccc(OC)cc2)c2ccc(OC)cc2)cc1`: the Potency entry is “inactive”. Consider `CCCCC1(COC(=O)CCC(=O)O)C(=O)N(c2ccccc2)N(c2ccccc2)C1=O`, for which the Potency result is “inactive”. The same measure for `CN(C)CCCN`: “inactive”. As for `C=C(C)C(=O)O[C@H]1C[C@@H]2CC[C@@]1(C)C2(C)C`, the Potency was 963 nM (active) and inactive. Turning to `C=CCOC(=O)c1ccccc1C(=O)OCC=C`, the Potency entry was “inactive”. As to `CC(=O)c1ccc(S(=O)(=O)NC(=O)NC2CCCCC2)cc1`, the Potency result is “inactive”. Take `CCC(O)OC(O)CC` (stereo not given): the Potency result was “inactive”. The same measure for `COCCOC(=O)c1ccccc1C(=O)OCCOC`: “inactive”.

Consider `CC(C)CC(=O)CC(C)CC(C)C` (stereo not given), for which the Potency entry was “inactive”.

On to `O=c1n(CC2CO2)c(=O)n(CC2CO2)c(=O)n1CC1CO1` (stereo not given), for which the Potency is 60.8 µM (active) and 68.6 µM (active). The same measure for `O=C(/C=C/C=C/c1ccc2c(c1)OCO2)N1CCCCC1`: “inactive and 2.73 µM (active)”; for `Cc1cc(Cc2ccc(N)c(C)c2)ccc1N`: “inactive”; for `CCC[C@H](N[C@@H](C)C(=O)N1[C@H](C(=O)O)C[C@@H]2CCCC[C@@H]21)C(=O)OCC`: “inactive”. The same measure for `c1ccc2c(c1)Cc1ccccc1-2`: “inactive”. Turning to `CCCOC(=O)NCCCN(C)C`, the Potency entry was “inactive”. As for `CCCCOC(=O)CC(CC(=O)OCCCC)(OC(C)=O)C(=O)OCCCC`, the Potency entry is “inactive”. In the case of `C=CC[N+](C)(C)CC=C` it was “inactive”; in that of `CC(O)COCC(C)O` (stereo not given), “inactive”. In the case of `CCCCC/C=C\C/C=C\CCCCCCCC(=O)OC` it was 27 µM (active) and 68.6 µM (active); in that of `Nc1ncnc2nc[nH]c12`, “inactive”.

As to `Cc1ccc(N)c(S(=O)(=O)O)c1`, the Potency result is “inactive”. In the case of `NCCOCCO` it was “inactive”; in that of `CC(=O)Oc1ccc(C)cc1`, “inactive”; in that of `O=S1(=O)CCCO1`, “inactive”. In the case of `C=C(C)C(=O)OCC(CC)(COC(=O)C(=C)C)COC(=O)C(=C)C`, the Potency result was “inactive”. As for `O=[N+]([O-])c1cccc(Cl)c1`, the Potency entry is “inactive”. With `CCOCC(=O)O`, the Potency result is “inactive”.

In the case of `C=CCc1ccc(OC)c(OC)c1`, the Potency result was “inactive”.

With `Clc1ccccn1`, the Potency result was “inactive”.

With `Cc1cccc([N+](=O)[O-])c1C`, the Potency entry was “inactive”.
